# A number with no mark means an inactive call.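 Rule for the calls: active = MAPPIT score above the 99th percentile of random reference set scores in the same batch; inactive = at or below it.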
# How the values were obtained:
# Experiment in all cases: MAPPIT interaction score (arbitrary units); higher = stronger binary interaction signal, active = hit call of the paper
# 7B2 = settings: MAPPIT configuration: N-N; pair source set: Finley_Y2H
# Procedure: (§1)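 MAPPIT in HEK293T cells: Drosophila bait and prey ORFs (from the FlyBi ORF collection) were co-transfected in quadruplicate, with two wells stimulated by erythropoietin. Interaction-dependent JAK-STAT activation was read out with a STAT-responsive firefly luciferase reporter. Positive calls use the 99th percentile of random reference set (RRS) scores within each batch […]. Batches Dvs01 and Dvs02 used the N-N configuration and Dvs04 the N-C configuration. Pairs come from FlyBi screens, CuraGen, DPiM, Finley Y2H, Lit-BM-16, Lit-BS-16 and RRS.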
# CG10591 = settings: MAPPIT configuration: N-N; pair source set: Curagen_low_conf
# Procedure: as §1
# CSN7 = settings: MAPPIT configuration: N-N; pair source set: Lit-BM-16
# Procedure: as §1
# PICK1 = settings: MAPPIT configuration: N-N; pair source set: screen_1
# Procedure: as §1
# ACOX1 = settings: MAPPIT configuration: N-N; pair source set: Curagen_low_conf
# Procedure: as §1
# mbo = settings: pair source set: Lit-BM-16
# Procedure: as §1
# 128up = settings: MAPPIT configuration: N-N; pair source set: DPIM
# Procedure: as §1
# AP-1mu = settings: MAPPIT configuration: N-C; pair source set: screen_4
# Procedure: as §1
# HLH54F = settings: MAPPIT configuration: N-N; pair source set: Curagen_low_conf
# Procedure: as §1
# 14-3-3epsilon = settings: pair source set: Lit-BM-16
# Procedure: as §1
# hpo = settings: MAPPIT configuration: N-N; pair source set: Lit-BM-16
# Procedure: as §1
# sd = settings: MAPPIT configuration: N-C; pair source set: Lit-BM-16
# Procedure: as §1
# CG17377 = settings: MAPPIT configuration: N-C; pair source set: screen_4
# Procedure: as §1
# Mst87F = settings: MAPPIT configuration: N-N; pair source set: screen_2
# Procedure: as §1
# lawc = settings: MAPPIT configuration: N-C; pair source set: screen_3
# Procedure: as §1
# 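Note: HEK293T cells with Epo stimulation, STAT-responsive firefly luciferase reporter, fold induction versus unstimulated cells divided by the larger fold induction of two negative controls lacking either bait or prey.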
binder,measurement,setting,value
CSN4 (protein) MAANYGISTAALRSQLMGLINFTGTHKDQADKYRQLLKTVLTNTGQELIDGLRLFVEAIVNEHVSLVISRQILNDVGSELSKLPDDLSKMLSHFTLEKVNPRVISFEEQVAGIRFHLANIYERNQQWRDAATVLVGIPLETGQKQYSVECKLGTYLKIARLYLEDNDSVQAELFINRASLLQAETNSEELQVLYKVCYARVLDYRRKFIEAAQRYNELSYRKIVDQGERMTALKKALICTVLASAGQQRSRMLATLFKDERCQHLPAYGILEKMYLERIIRRSELQEFEALLQDHQKAATSDGSSILDRAVFEHNLLSASKLYNNITFEELGALLDIPAVKAEKIASQMITEGRMNGHIDQISAIVHFENRELLPQWDRQIQSLCYQVNSIIEKISVAEPDWMDNLN,MAPPIT interaction score,7B2,-0.195
same,MAPPIT interaction score,CG10591,0.0604
same,MAPPIT interaction score,CSN7,4.26 (active)
same,MAPPIT interaction score,PICK1,2.03
emb (protein) MATMLTSDEAGKLLDFSQKLDINLLDKIVEVVYTAQGEQLRLAQSILTTLKEHPEAWTRVDSILEYSQNQRTKFYALQILEEVIKTRWKVLPRNQCEGIKKYVVSLIIKTSSDPIVMEQNKVYLNKLNMILVHILKREWPRNWETFISDIVGASKTNESLCMNNMVILKNLSEEVFDFSQGQITQTKAKHLKDTMCSEFSQIFTLCSFVLENSMNAALIHVTLETLLRFLNWIPLGYIFETQQIETLIFKFLSVPMFRNVTLKCLSEIAGLTAANYDENFATLFKDTMVQLEQIVGQNMNMNHVFKHGSDTEQELVLNLAMFLCTFLKEHGKLVEDAKYVDYLNQALMYLVMISEVEDVEVFKICLEYWNSLVEDLYNSEFFHPTLESTKRQQVYPRRRFYAPILSKVRFIMISRMAKPEEVLVVENENGEVVREFMKDTNSINLYKNMRETLVFLTHLDSVDTDRIMTLKLLNQVNGSEFSWKNLNTLCWAIGSISGAFCEEDEKRFLVTVIKDLLGLCEQKKGKDNKAIIASNIMYVVGQYPRFLRAHWKFLKTVVNKLFEFMHETHDGVQDMACDTFIKIAIKCRRYFVTIQPNEACTFIDEILTTMSSIICDLQPQQVHTFYEAVGYMISAQVDQVQQDVLIERYMQLPNQVWDDIISRASKNVDFLKNMTAVKQLGSILKTNVAACKALGHAYVIQLGRIYLDMLNVYKITSENIIQAIEVNGVNVNNQPLIKTMHVVKKETLNLISEWVSRSNDNQLVMDNFIPPLLDAILLDYQRCKVPSAREPKVLSAMAIIVHKLRQHITNEVPKIFDAVFECTLDMINKNFEDFPQHRLSFYELLQAVNAHCFKAFLNIPPAQFKLVFDSVVWAFKHTMRNVADMGLNILFKMLQNLDQHPGAAQSFYQTYFTDILMQIFSVVTDTSHTAGLPNHAIILAYMFSLVENRKITVNLGPIPDNMIFIQEYVASLLKSAFTHLSDNQVKVFVTGLFNLDENVQAFKEHLRDFLIQIREATGEDDSDLYLEEREAALAEEQSNKHQMQRNIPGMLNPHELPEDMQDE,MAPPIT interaction score,ACOX1,1.6
same,MAPPIT interaction score,mbo; MAPPIT configuration: N-C,1.34
same,MAPPIT interaction score,mbo; MAPPIT configuration: N-N,1.54
mod (protein) MAQKKAVTVKGKKATNGEEKPLAKRVTKSTKVQEEETVVPQSPSKKSRKQPVKEVPQFSEEDESDVEEQNDEQPGDDSDFETEEAAGLIDDEAEEDEEYNSDDEEDDDDDELEPGEVSKSEGADEVDESDDDEEAPVEKPVSKKSEKANSEKSEENRGIPKVKVGKIPLGTPKNQIVFVTNLPNEYLHKDLVALFAKFGRLSALQRFTNLNGNKSVLIAFDTSTGAEAVLQAKPKALTLGDNVLSVSQPRNKEENNERTVVVGLIGPNITKDDLKTFFEKVAPVEAVTISSNRLMPRAFVRLASVDDIPKALKLHSTELFSRFITVRRISQESISRTSELTLVVENVGKHESYSSDALEKIFKKFGDVEEIDVVCSKAVLAFVTFKQSDAATKALAQLDGKTVNKFEWKLHRFERSTSGRAILVTNLTSDATEADLRKVFNDSGEIESIIMLGQKAVVKFKDDEGFCKSFLANESIVNNAPIFIEPNSLLKHRLLKKRLAIGQTRAPRKFQKDTKPNFGKKPFNKRPAQENGGKSFVKRARF,MAPPIT interaction score,128up,-0.0936
Cp38 (protein) MTRSTYIWALAACLIACASANYGSSQGYGPESGSGASDGGADAASAAAAAAGGAGGAGGEYGGANAGAGALESGADAAGVAQAGQSSYGSDQNIPYKPVNTKGNTLTSSITYPQNKGEILIHRPAPIIVKRPPTKVLVNHPPLVVKPAPVVLHKPPAIVLRKVYVKHHPRRVKVEPVFVNVVKPPAEKYFVNENKQGYGQGSQSHGHGHGHGGHGHGHSGHGHGGHGAGPHGPGPHDGGRALPAYASGADSAAASAGYQLLQSGNQGLSALANIAGEREGPYGPAPSHQHYSAGPAGHGGYAAPAY,MAPPIT interaction score,AP-1mu,0.503
TfIIB (protein) MASTSRLDNNKVCCYAHPESPLIEDYRAGDMICSECGLVVGDRVIDVGSEWRTFSNEKSGVDPSRVGGPENPLLSGGDLSTIIGPGTGSASFDAFGAPKYQNRRTMSSSDRSLISAFKEISSMADRINLPKTIVDRANNLFKQVHDGKNLKGRSNDAKASACLYIACRQEGVPRTFKEICAVSKISKKEIGRCFKLTLKALETSVDLITTADFMCRFCANLDLPNMVQRAATHIAKKAVEMDIVPGRSPISVAAAAIYMASQASEHKRSQKEIGDIAGVADVTIRQSYKLMYPHAAKLFPEDFKFTTPIDQLPQM,MAPPIT interaction score,AP-1mu,1.05
same,MAPPIT interaction score,HLH54F,-0.376
yki (protein) MLTTMSASSNTNSLIEKEIDDEDMLSPIKSNNLVVRVNQDTDDNLQALFDSVLNPGDAKRPLQLPLRMRKLPNSFFTPPAPSHSRANSADSTYDAGSQSSINIGNKASIVQQPDGQSPIAAIPQLQIQPSPQHSRLAIHHSRARSSPASLQQNYNVRARSDAAAANNPNANPSSQQQPAGPTFPENSAQEFPSGAPASSAIDLDAMNTCMSQDIPMSMQTVHKKQRSYDVISPIQLNRQLGALPPGWEQAKTNDGQIYYLNHTTKSTQWEDPRIQYRQQQQILMAERIKQNDVLQTTKQTTTSTIANNLGPLPDGWEQAVTESGDLYFINHIDRTTSWNDPRMQSGLSVLDCPDNLVSSLQIEDNLCSNLFNDAQAIVNPPSSHKPDDLEWYKIN,MAPPIT interaction score,14-3-3epsilon; MAPPIT configuration: N-C,2.04
same,MAPPIT interaction score,14-3-3epsilon; MAPPIT configuration: N-N,2.25
same,MAPPIT interaction score,hpo,0.208
same,MAPPIT interaction score,sd,0.32
spin (protein) MSLKHQKQSYQPLPTAAAMDNPAMIQSSGSSGSSSSEEGGSREDVANLSPLGLPTTYSSQQLMPSDTDSMEEERHRLRPHHHHHHPLGEHHHIPGIPPSAVVPSRLSSVGRSQWFTVTVLCFVNLINYMDRFTIAGVLTDVRNDFDIGNDSAGLLQTVFVISYMVCAPIFGYLGDRYSRPWIMAVGVGLWSTTTLLGSFMKQFGWFIAFRALVGIGEASYSTIAPTIISDLFVHDMRSKMLALFYFAIPVGSGLGYIVGSKTAHLANDWRWALRVTPILGIVAVFLILLIKDPVRGHSEGSHNLEATTYKQDIKALVRNRSFMLSTAGFTCVAFVAGALAWWGPSFIYLGMKMQPGNENIVQDDVAFNFGVITMLAGLLGVPLGSFLSQYLVKRYPTADPVICAFGLLVSAPLLTGACLLVNSNSVGTYALIFFGQLALNLNWAIVADILLYVVVPTRRSTAEAFQILISHALGDAGSPYLVGAISEAIMKHLHKNPSDSGLTTELRSMSQVAGSAISNATQVIAEATTSLMETARSSASQEYSDVEQFEGLQYALFSTSFVEVLGGIFFIFTACFIIKDKYNATRGLQDATAQQQQRDERGQIA,MAPPIT interaction score,AP-1mu,2.01
same,MAPPIT interaction score,CG17377,1.62
same,MAPPIT interaction score,Mst87F,2.13
same,MAPPIT interaction score,lawc,1.7
